PubChem BioAssay AID738 (SRMLSC, 2007)
The campaign covered roughly 98,000 compounds. About 4,900 (5%) were called active. Cut-off read from the data, not from the text of the source: active = inhibition above about 30%; inactive = the rest. Shown is part of a subset that was picked to be rich in actives.

Assay: yeast control strain growth suppression – counter-screen for post-Golgi transport modulator project, primary screen (AID 738)
Conditions: efflux-deficient yeast background strain, growth absorbance A615, 16 h; at 10 µM; active compounds read high

Row | Structure (SMILES) | inhibition
1 | COc1ccc(-c2noc(CSc3ccc(C)cc3)n2)cc1 | 4.57% (inactive)
2 | COc1cccc(-c2nnc(SCCOc3ccc4c(C)cc(=O)oc4c3)o2)c1 | 7.69% (inactive)
3 | O=C1CSC(c2ccccc2)N1c1nc(-c2ccc(Cl)cc2Cl)cs1 (configuration not stated) | 5.96% (inactive)
4 | S=C(NCCC1=CCCCC1)Nc1ccccc1 | 2.15% (inactive)
5 | O=C(Nc1cccn(Cc2c(Cl)cccc2Cl)c1=O)c1ccc(Cl)cc1 | -8.03% (inactive)
6 | COc1cc(OC)c(C(=O)Nc2ccc(N(C)C)cc2)cc1OC | 27.7% (inactive)
7 | O=C(Cn1ccc([N+](=O)[O-])n1)NCc1cccs1 | 18.9% (inactive)
8 | COc1cc(/C=N/O)cc(Br)c1OS(=O)(=O)c1ccc(C)cc1 | 55.4% (active)
9 | Cc1ccccc1OC/C(O)=C(\C#N)c1nc2ccccc2[nH]1 | 48.1% (active)
10 | CN(Cc1ccccc1)C(=O)CCNC(=O)Cn1cnc2ccccc2c1=O | 32.8% (active)
11 | O=S(=O)(c1ccc(OCC(O)CN2CCN(c3ccccc3Cl)CC2)cc1)N1CCOCC1 (configuration not stated) | -0.44% (inactive)
12 | CCn1c(SCCC(C)C)nnc1-c1c[nH]c2ccccc12 | 56.1% (active)
13 | N#CC1=C(N)Oc2c(sc3ccccc23)C1c1ccco1 (configuration not stated) | 13.9% (inactive)
14 | CO/N=C/c1ccc(N2CCN(C(=O)c3cccc(Cl)c3)CC2)c([N+](=O)[O-])c1 | -2.25% (inactive)
15 | O=c1c2ccccc2nnn1CSc1nnnn1-c1ccccc1 | 19.6% (inactive)
16 | CN1CCN(C(=O)C2C3C=CC(C3)C2C(=O)O)CC1 (configuration not stated) | 36.6% (active)
17 | CC(C)CCn1c(CN(C)Cc2ccccc2)nc2c1c(=O)n(C)c(=O)n2C | 9.18% (inactive)
18 | O=S(=O)(NC1CCCCC1)c1ccc(F)c2ccccc12 | 35.4% (active)
19 | Cc1cc(C(F)F)n2nc(C(=O)Nc3ccc(S(=O)(=O)NC45CC6CC(CC(C6)C4)C5)cc3)nc2n1 | 2.49% (inactive)
20 | COc1ccccc1-c1cc(C(=O)N2CCCCC2)no1 | 13.9% (inactive)
21 | CCCSc1nc2c(c(=O)[nH]c(=O)n2C)n1CCc1ccccc1 | 16.6% (inactive)
22 | COCCn1c(-c2ccc(OC)c(OC)c2)nc2ccccc21 | -0.3% (inactive)
23 | CCOc1cc2[nH]c(=S)n(CCN3CCCCC3C)c(=O)c2cc1OCC (configuration not stated) | -3.72% (inactive)
24 | CS(=O)(=O)NCc1ccc(C(=O)NCc2ccccc2)cc1 | 8.59% (inactive)
25 | FC(F)(F)c1cccc(NC(=S)Nc2cccc(Cl)c2)c1 | 35.1% (active)

Row | Structure (SMILES) | inhibition
26 | CCCCN=C1N/C(=C\c2ccco2)C(=O)N1c1ccccc1 | 13.4% (inactive)
27 | O=C(CCCOc1ccccc1)NCc1ccco1 | 3.25% (inactive)
28 | Cc1ccc(Oc2ccc(N)cc2)cc1 | 28.3% (inactive)
29 | CCCCOC(=O)c1ccc(N2C(=O)CC(N3CCN(C/C=C/c4ccccc4)CC3)C2=O)cc1 (configuration not stated) | 30.1% (active)
30 | CCC(=O)c1c[nH]c(C(=O)NCC2CCCO2)c1 (configuration not stated) | -1.27% (inactive)
31 | Clc1ccc(-n2nnnc2CN2CCCCC2)cc1Cl | -0.16% (inactive)
32 | CCN(CC)c1ccc(NC(=O)c2ccc(Cl)nc2)cc1 | 17.1% (inactive)
33 | COc1ccc(-n2nnnc2SCC(=O)Nc2ccccc2)cc1 | 2.21% (inactive)
34 | Cc1nnc(NC(=O)Cn2c(=O)sc3ccccc32)s1 | -3.03% (inactive)
35 | Cc1cccc(N2CCN(C(c3ccccc3)c3nnnn3CC3CCCO3)CC2)c1C (configuration not stated) | 44.4% (active)
36 | Cc1c(C(=O)OC(C)C)sc(NC(=O)c2cccnc2)c1C#N | 11.5% (inactive)
37 | O=C(NC1CCCCC1)C1CCCN(S(=O)(=O)c2cccs2)C1 (configuration not stated) | -12.5% (inactive)
38 | Cc1ccc(Cc2c(C)nc3nc(SCC(=O)NCCN4CCOCC4)nn3c2C)cc1 | 20% (inactive)
39 | Cc1ccc2nc(SCc3nnc(-c4ccccc4[N+](=O)[O-])o3)c(C#N)cc2c1 | 23.2% (inactive)
40 | Cc1ccc(NC(=S)NC(=O)c2ccc(-c3ccccc3)cc2)c(C)c1 | 0.3% (inactive)
41 | COc1ccc(C(=O)CN(C(=O)c2ccc(Cl)cc2)N2C(=O)c3ccccc3C2=O)cc1 | -4.1% (inactive)
42 | CNS(=O)(=O)c1cnccc1N1CCN(c2cccc(C)c2)CC1 | 1.59% (inactive)
43 | CN(C(=O)CSc1nnc(N)s1)c1c(N)n(Cc2ccccc2)c(=O)[nH]c1=O | 7.66% (inactive)
44 | Cn1cnc([N+](=O)[O-])c1Sc1ccccc1 | 7.56% (inactive)
45 | CCN1CCC(=NNC(=O)c2ccc(C)c([N+](=O)[O-])c2)CC1 | 3.82% (inactive)
46 | CCN1CCN(c2ccc([N+](=O)[O-])cc2C(=O)c2ccc(Cl)cc2)CC1 | 26.2% (inactive)
47 | CC(=C1C(=O)c2ccccc2C1=O)N1CCN(c2ccccn2)CC1 | 2.92% (inactive)
48 | Cc1ccccc1-c1nnc(SCC(=O)NCc2ccc3c(c2)OCO3)n1C | 12.7% (inactive)
49 | CC(NCCO)C(=O)C12CC3CC(CC(C3)C1)C2 (configuration not stated) | -1.14% (inactive)
50 | O=C1c2ccccc2C(=O)c2c1cccc2N1CCN(Cc2ccccc2)CC1 | 17.7% (inactive)

Row | Structure (SMILES) | inhibition
51 | CCCn1nc2cc(C(=O)NCc3ccccc3)ccc2c1OCC | -6.87% (inactive)
52 | Cc1ccc(-c2nn(C(C)(C)C)c3ncnc(N)c23)cc1 | 52.1% (active)
53 | COc1ccc(NC(=S)N2N=CCC2c2ccccc2)cc1 (configuration not stated) | 10.8% (inactive)
54 | O=C(Nc1ncccn1)c1cccs1 | 5.69% (inactive)
55 | Cc1cccc(N(C(=O)Cc2cccs2)C(C(=O)NC2CCCC2)c2ccsc2)c1 (configuration not stated) | 2.59% (inactive)
56 | O=C(CCCN1C(=O)c2cccc3cccc(c23)C1=O)N1CCN(Cc2ccc3c(c2)OCO3)CC1 | 13.6% (inactive)
57 | CC(CC(=O)Nc1cc(C(F)(F)F)ccc1Cl)c1ccccc1 (configuration not stated) | 16% (inactive)
58 | O=C(NCCc1ccccc1)/C(=C\c1ccc([N+](=O)[O-])cc1)NC(=O)c1ccccc1 | 3.12% (inactive)
59 | Cc1ccc(-c2noc(CSc3nnc(-c4cccs4)n3C)n2)cc1 | 5.22% (inactive)
60 | CC1CCN(c2nc3c(c(=O)[nH]c(=O)n3C)n2CCCc2ccccc2)CC1 | 30.6% (active)
61 | COc1ccc(-c2c(C(C)=O)c(C)nc3sc4c(=O)n(-c5ccc(C)cc5)nnc4c23)cc1 | 16.1% (inactive)
62 | O=C(c1cc(-c2ccccc2O)on1)N1CCCC1 | 12% (inactive)
63 | CCC(=O)NC(=Nc1nc2ccccc2s1)NC(=O)CC | 35.9% (active)
64 | COc1ccc(C2C=C(c3ccc(Br)cc3)Nc3nc(NS(C)(=O)=O)nn32)cc1 (configuration not stated) | -3.73% (inactive)
65 | C=CCOC(=O)C1=C(C)NC(C)=C(C(=O)OCC=C)C1c1cccs1 | 39.5% (active)
66 | Cc1[nH]c2ccccc2c1C(=O)COC(=O)C(C)C | 2.83% (inactive)
67 | CCNCc1cc2cc(C)ccc2[nH]c1=O | -2.22% (inactive)
68 | Cn1cc(S(=O)(=O)N2CCC(Cc3ccccc3)CC2)c(=O)n(C)c1=O | 2.66% (inactive)
69 | C=CCOC(=O)C1=C(C)NC(SCC(=O)OCC)=C(C#N)C1c1ccc(C)cc1 (configuration not stated) | 18.4% (inactive)
70 | CCOc1ccc(N(CC(=O)NC2CCCCCC2)S(=O)(=O)c2c(C)[nH]c(=O)[nH]c2=O)cc1 | 5.91% (inactive)
71 | Cn1c(=O)c2c(ncn2CC(COCc2ccccc2Cl)OCc2ccccc2Cl)n(C)c1=O (configuration not stated) | 8.65% (inactive)
72 | Cn1c2ccccc2n2c(=O)c(=O)n(CC(=O)c3ccc(F)cc3)nc12 | 3.79% (inactive)
73 | O=C(Nc1ccc2c(c1)OCCO2)c1ccc(Cl)c(S(=O)(=O)N2CCCCC2)c1 | 7.53% (inactive)
74 | COc1ccc(/C=C(\NC(=O)c2ccc(OC)c(OC)c2)C(=O)NCCc2c[nH]c3ccccc23)cc1 | 6.34% (inactive)
75 | COc1ccc(CCNC(=O)COC(=O)c2ccc[nH]c2=O)cc1 | 8.99% (inactive)

Row | Structure (SMILES) | inhibition
76 | CC(=O)c1ccc(Cc2ncc(C(F)(F)F)cc2Cl)s1 | 5.66% (inactive)
77 | O=C(Cn1cnc2ccccc2c1=O)NCC1COc2ccccc2O1 (configuration not stated) | -2.34% (inactive)
78 | CCC(c1nnnn1C1CCCC1)N(Cc1cccs1)Cc1cc2cccc(C)c2[nH]c1=O (configuration not stated) | 38.6% (active)
79 | C=CCn1c(C)cc(C(=O)CN2C(=O)c3ccccc3C2=O)c1C | 11.4% (inactive)
80 | COc1ccc(NC(=O)Nc2ccc3nsnc3c2)cc1 | -5.25% (inactive)
81 | O=C(Nc1ccc(Cl)cc1)N1CCc2[nH]c3ccccc3c2C1 | 36.5% (active)
82 | Cc1cc(C(=O)Nc2ccccc2N2CCOCC2)c2ccccc2n1 | 6.17% (inactive)
83 | O=C(Nc1ccccc1C(F)(F)F)c1cc(-c2ccc(O)cc2)on1 | 2.42% (inactive)
84 | CCCCCCC(=O)Nc1nc(C)c(-c2csc(Nc3cc(Cl)ccc3OC)n2)s1 | 0.3% (inactive)
85 | Cc1ccccc1-c1nc(CS(=O)(=O)CC(=O)N2CCc3ccccc3C2)c(C)o1 | 30.9% (active)
86 | COC(=O)/C=C/C(=O)NCc1ccco1 | 4.81% (inactive)
87 | Cc1cc(C)n(C(=O)c2ccc(C)c(S(=O)(=O)N3CCOCC3)c2)n1 | 11.4% (inactive)
88 | CCOc1ccc(N=C2SC(C(=O)O)CC(=O)N2C)cc1 (configuration not stated) | -1.43% (inactive)
89 | Cc1ccc2c(c1)c1ncnc(N3CCc4ccccc4C3)c1n2C | 30% (active)
90 | O=C1NC(Nc2nc3ccccc3s2)(C(F)(F)F)C(=O)N1C1CCCCC1 (configuration not stated) | 47.7% (active)
91 | O=C(Nc1ccccc1)OCc1cc(-c2ccc(Cl)cc2)on1 | 10.1% (inactive)
92 | CCOc1cccc(C(=O)Nc2cccnc2)c1 | -3.62% (inactive)
93 | N#Cc1ccc(-c2ccc(F)cc2)nc1Sc1ccccc1 | 8.35% (inactive)
94 | c1ccc(C2CCC(N3CCC(N4CCCCC4)CC3)CC2)cc1 (configuration not stated) | 1.52% (inactive)
95 | CSc1nc2ccccc2cc1/C=C(\C#N)c1ccc(Cl)cc1Cl | 24.2% (inactive)
96 | O=C(Nc1ncc2c(n1)-c1ccccc1OC2)c1ccc(Cl)cc1 | 22.5% (inactive)
97 | Cc1cc(C)cc(NS(=O)(=O)c2ccc(Oc3ncc(C(F)(F)F)cc3Cl)cc2)c1 | 33% (active)
